Experimental data from PubChem BioAssay AID1159580 (chemical genetic matrix, 2015).
Several values for one entry are separate records, joined by “and”; a condition that tells them apart may be missing. Equal values may be shown once. Among all 5,500 compounds or so, about 2,000 (36%) were called active. Roughly 18% stayed inconclusive and do not appear here. Cut-off read from the data, not from the text of the source: active = normalized growth mostly below about 0.91 (no sharp cut-off); inconclusive = no clear call, values can overlap the other calls; inactive = mostly above about 0.92. The list shows a part of the results.

Assay: chemical genetic growth profiling, strain panel (AID 1159580);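 note: tested at 20 µM; growth read once vehicle control cultures reached saturation at 30 °C; 1 = growth at the plate median or of vehicle wells; lower values mean less growth of the strain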
Settings: S. cerevisiae deletion strains, growth OD

Measured: normalized growth

CCN(CC)C(=O)N1CCN(C)CC1
inactive: locus YAL021C, strain ccr4, active compounds read low 0.984 | locus YAL026C, strain drs2, active compounds read low 0.967 | locus YAL030W, strain snc1, active compounds read low 0.967 | locus YBL061C, strain skt5, active compounds read low 0.976 | locus YBR009C, strain hhf1, active compounds read low 0.957 | locus YBR021W, strain FUR4, active compounds read low 0.974 | locus YBR023C, strain chs3, active compounds read low 0.981 | locus YBR171W, strain sec66, active compounds read low 0.99 | locus YBR229C, strain ROT2, active compounds read low 1.01 | locus YBR231C, strain swc5, active compounds read low 0.97 | locus YBR279W, strain paf1, active compounds read low 0.981 | locus YCL011C, strain gbp2, active compounds read low 0.971 | locus YCL016C, strain dcc1, active compounds read low 0.973 | locus YCL029C, strain bik1, active compounds read low 0.999 | locus YCL069W, strain vba3, active compounds read low 0.984 | locus YCR088W, strain abp1, active compounds read low 0.994 | locus YDL005C, strain med2, active compounds read low 0.963 | locus YDL035C, strain GPR1, active compounds read low 1.04 | locus YDL040C, strain nat1, active compounds read low 0.973 | locus YDL074C, strain BRE1, active compounds read low 1.03 | locus YDL101C, strain DUN1, active compounds read low 1.01 | locus YDL134C, strain PPH21, active compounds read low 1.04 | locus YDL185W, strain tfp1, active compounds read low 0.994 | locus YDL192W, strain arf1, active compounds read low 1 | locus YDR001C, strain nth1, active compounds read low 0.958 | locus YDR069C, strain doa4, active compounds read low 0.976 | locus YDR101C, strain arx1, active compounds read low 1 | locus YDR137W, strain rgp1, active compounds read low 0.917 | locus YDR150W, strain NUM1, active compounds read low 1.02 | locus YDR159W, strain sac3, active compounds read low 0.964 | locus YDR162C, strain NBP2, active compounds read low 1.02 | locus YDR195W, strain ref2 0.943 | locus YDR297W, strain sur2, active compounds read low 0.979 | locus YDR318W, strain mcm21, active compounds read low 1.01 | locus YDR334W, strain swr1, active compounds read low 0.982 | locus YDR335W, strain msn5, active compounds read low 0.95 | locus YDR388W, active compounds read low 1 | locus YDR392W, strain spt3, active compounds read low 0.956 | locus YDR502C, strain sam2, active compounds read low 1 | locus YEL003W, strain gim4, active compounds read low 0.965 | locus YEL037C, strain rad23, active compounds read low 0.978 | locus YEL061C, strain CIN8 (second series), active compounds read low 0.973 | locus YEL061C, strain CIN8, active compounds read low 1.01 | locus YER015W, strain faa2, active compounds read low 0.979 | locus YER016W, strain bim1, active compounds read low 0.94 | locus YER110C, active compounds read low 0.991 | locus YER111C, strain swi4, active compounds read low 0.969 | locus YER155C, strain BEM2 (second series), active compounds read low 0.984 | locus YER155C, strain BEM2, active compounds read low 1.01 | locus YER167W, strain BCK2, active compounds read low 1.01 | locus YFR010W, strain ubp6, active compounds read low 0.959 | locus YGL078C, strain dbp3, active compounds read low 0.997 | locus YGL086W, strain mad1, active compounds read low 1.02 | locus YGL167C, strain pmr1, active compounds read low 0.983 | locus YGL173C, strain kem1, active compounds read low 0.986 | locus YGL227W, strain vid30, active compounds read low 0.982 | locus YGL240W, strain doc1, active compounds read low 0.956 | locus YGL248W, strain PDE1, active compounds read low 1.01 | locus YGL253W, strain hxk2, active compounds read low 0.948 | locus YGR078C, strain PAC10, active compounds read low 1.02 | locus YGR135W, strain pre9, active compounds read low 0.996 | locus YGR252W, strain gcn5, active compounds read low 0.912 | locus YHR013C, strain ard1, active compounds read low 0.942 | locus YHR027C, strain rpn1, active compounds read low 0.971 | locus YHR030C, strain SLT2, active compounds read low 1.02 | locus YHR079C, strain IRE1 (second series), active compounds read low 0.993 | locus YHR079C, strain IRE1, active compounds read low 1.02 | locus YHR094C, strain hxt1, active compounds read low 1 | locus YHR129C, strain ARP1, active compounds read low 1.01 | locus YHR142W, strain chs7, active compounds read low 0.954 | locus YHR200W, strain rpn10, active compounds read low 1 | locus YIL066C, strain RNR3, active compounds read low 1.04 | locus YIL073C, strain SPO22, active compounds read low 1.02 | locus YIL125W, strain kgd1, active compounds read low 1 | locus YIR030C, strain dcg1, active compounds read low 1.01 | locus YJL092W, strain hpr5, active compounds read low 0.985 | locus YJL095W, strain BCK1 (second series), active compounds read low 0.965 | locus YJL095W, strain BCK1, active compounds read low 1 and 1.04 | locus YJL115W, strain asf1, active compounds read low 0.946 | locus YJL129C, strain trk1, active compounds read low 0.951 | locus YJL134W, strain LCB3, active compounds read low 1.01 | locus YJL154C, strain vps35, active compounds read low 0.983 | locus YJL164C, strain tpk1, active compounds read low 0.959 | locus YJL166W, strain qcr8, active compounds read low 0.999 | locus YJL168C, strain set2, active compounds read low 0.992 | locus YJL187C, strain SWE1 (second series), active compounds read low 1.01 | locus YJL187C, strain SWE1, active compounds read low 0.973 | locus YJR043C, strain POL32, active compounds read low 1.04 | locus YJR066W, strain TOR1, active compounds read low 0.965
